HTT ATP protect: cytoprotection in Huntington HTT-Q103 PC12 cell model; AID 1471; PC12 HTT-Q103 induced, cytoprotection, ATP luminescence, 40 h; hit rate 0.14% among 230,000; Potency, µM (series often up to 56.4 µM), for inactives: cytoprotection (ATP increase), usual class: activators; active = well fitted curve in the direction sought with a large enough effect; inconclusive = small, poorly fitted or top-dose-only effect, or another doubt; inactive = no such curve, though single readings can be large; an effect the other way counts as inactive or inconclusive; also: % of control where 0% means no effect; nearly all actives have a fitted effect of over 45% in size
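ATP quantification (ATPlite) reports survival of PC12 cells in which tebufenozide, 100 nM final, switches on Htt exon 1 with 103 glutamines linked to GFP; compounds are titrated.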
HPGD inh: blocks human HPGD enzyme activity; Potency, µM, without a hit: at the top dose activity change, negative = inhibition, most hits filed as inhibitors; P15428; hit rate 4.3% among 150,000; purified HPGD, NADH fluorescence kinetic, PGE2 substrate; also: % is scaled to controls: 0 for no effect and ±100 for the full control effect
Target sequence (P15428 whole entry, looked up): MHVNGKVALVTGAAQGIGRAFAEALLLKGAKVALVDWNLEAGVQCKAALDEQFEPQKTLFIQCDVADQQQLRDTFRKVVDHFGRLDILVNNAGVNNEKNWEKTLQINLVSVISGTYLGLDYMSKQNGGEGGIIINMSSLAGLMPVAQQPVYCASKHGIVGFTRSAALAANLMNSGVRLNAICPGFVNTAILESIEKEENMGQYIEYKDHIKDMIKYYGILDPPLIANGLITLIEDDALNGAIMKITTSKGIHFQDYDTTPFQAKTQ
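20 nM HPGD preincubated 15 min at room temperature with compound in 50 mM Tris-HCl pH 8, 0.01% Tween 20. Started with 1 mM NAD+ and 30 uM prostaglandin E2; NADH fluorescence (360/450 nm) read 5 times over 30-s intervals, last minus first.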
ALDH1A1 block: inhibitors of human aldehyde dehydrogenase 1A1. Purified ALDH1A1, NADH fluorescence, propionaldehyde substrate. Potency, µM (top dose mostly 75.3 µM), for the others: at the top dose activity, negative = inhibition, most hits filed as inhibitors. hit rate 7.3% among 220,000. AID 1030. P00352;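 also: plate controls were no enzyme wells and a reference inhibitor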
KDM4E inh: JMJD2E (human) inhibition; JMJD2E catalytic domain, FDH-coupled NADH fluorescence (FDH is formaldehyde dehydrogenase); Potency, µM (highest dose often 57.1 µM), for inactives: at the highest dose activity change, negative = inhibition, most hits filed as inhibitors; hit rate 1.6% among 230,000; AID 2147;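 also: 0% = wells with enzyme and -100% = buffer wells without enzyme; nearly all actives have a fitted effect of over 50% in size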
Target sequence (B2RXH2 1-337 limits assumed): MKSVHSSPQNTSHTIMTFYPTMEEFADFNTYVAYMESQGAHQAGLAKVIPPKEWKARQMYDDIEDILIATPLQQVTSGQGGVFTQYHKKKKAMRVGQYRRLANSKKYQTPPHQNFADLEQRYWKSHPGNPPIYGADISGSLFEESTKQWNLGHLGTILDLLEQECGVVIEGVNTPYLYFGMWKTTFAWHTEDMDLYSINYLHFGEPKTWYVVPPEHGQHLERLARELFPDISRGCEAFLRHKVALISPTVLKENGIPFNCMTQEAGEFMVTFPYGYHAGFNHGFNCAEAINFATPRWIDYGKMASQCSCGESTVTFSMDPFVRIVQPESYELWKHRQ
Lamin A splicing: modulators of lamin A splicing. Potency, µM (doses to about 46.1 µM), inactives show at the highest dose ratio change, negative = inhibition, usual class: inhibitors. HeLa LMNA splicing GFP/RFP minigene ratio, 48 h. hit rate 0.01% among 200,000; active = well fitted inhibition curve with a large enough effect in the signal ratio, with a control signal flat, not every such curve was filed as active; inconclusive = small, poorly fitted or top-dose-only effect, or effect the other way, or a change in a side signal; the % refers to the signal ratio; also: % is scaled to controls: 0 for no effect and ±100 for the full control effect
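S3 HeLa stable clones carrying a lamin A-EGFP splicing minigene plus DsRed2 were seeded at 600 cells/well in Opti-MEM with 2% FBS, pin-dosed and incubated 48 h at 37°C. Acumen cytometry (488 nm) gave the GFP/RFP total-intensity ratio.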
HttQ103 aggreg: reduces HttQ103-GFP aggregates in PC12 cells; hit rate 1.1% among 220,000; AID 1688; PC12 HttQ103-GFP aggregates, Acumen cytometry, 40 h; Potency, µM (titrated, usually from 46.1 µM), without a hit: top-dose activity change, negative = inhibition, most hits filed as inhibitors; active = well fitted curve in the direction sought with a large enough effect; inconclusive = small, poorly fitted or top-dose-only effect, or another doubt; inactive = no such curve, though single readings can be large; an effect the other way counts as inactive or inconclusive; also: % is scaled to controls: 0 for no effect and ±100 for the full control effect; nearly all actives have a fitted effect of over 60% in size
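PC12 cells with ecdysone-inducible HTT exon1 Q103-GFP, induced by 100 nM tebufenozide, given compounds in a concentration series. GFP aggregates (1–25 um, 6 SD above background) counted in lysates by laser-scanning cytometry, 488 nm excitation.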
Numbers without * were called inactive; ? = inconclusive; . = no result shown; [ ] = dose if it differs, or a comment. Most compounds without a hit are left out; they make up all but 9.2% or so of the library. Unless noted, calls follow the shape of the dose curve; as a rule, active = well fitted inhibition curve with a large enough effect (not every such curve was filed as active); inconclusive = small, poorly fitted or top-dose-only effect, or another doubt; inactive = no such curve, though single readings can be large or run the other way. Potency is read from the fitted curve at half-maximal effect.

SMILES | HTT ATP protect | HPGD inh | ALDH1A1 block | KDM4E inh | Lamin A splicing | HttQ103 aggreg
Cc1ccc(N2C(=O)SC(N(CC(=O)O)c3cccc(C)c3)C2=O)cc1 (stereo unspecified) | -23%[10 µM] | 4% | ? | -9% | 3% | 11%
CCCN[C@@H](C)C(=O)Nc1ccccc1C | ? | -9% | 3%[20.9 µM] | 6%[25.5 µM] | ? | -6%
CCCc1[nH]nc2c1C(c1ccncc1)C(C#N)=C(N)O2 (stereo unspecified) | -19% | -23% | 14µM* | -21% | 12% | -8%
COc1cc(N=C2C(=O)N3CCCc4cccc2c43)cc(OC)c1 | 13%[0.074 µM] | -9% | 0.63µM* | -3% | 0% | 13%
Cn1c(SCCCC(=O)c2ccc(Br)cc2)nnc1-c1ccncc1 | -5% | 18µM* | 7% | -2% | ? | -22%
O=C(c1cnn2c(C(F)F)cc(C3CC3)nc12)N1CCCC1 | 12%[10 µM] | -24% | 1% | -1% | 5% | 7%
O=c1oc2ccccc2cc1O | -40% | 18µM* | 1% | 0% | . | .
CCC1=C(OC(=O)N(CC)CC)N2C(=O)OC(=NCCc3c[nH]c4ccccc34)[C@]2(C)[C@H]2C1=CC[C@H]1C(=O)N(CC(=O)OC)C(=O)[C@H]12 | -22% | -15% | ? | 1% | . | -2%[9.22 µM]
Cc1nonc1CN(C)C(=O)CC1C(=O)NCCN1Cc1ccccc1C(F)(F)F (stereo unspecified) | -10%[10 µM] | . | 1% | -20% | . | -7%[9.22 µM]
O=C(Nc1nccs1)C(c1ccccc1)N1CCCC1 (stereo unspecified) | 1.4µM* | . | 2% | 1% | . | -5%
CC(C)CCN1CCN(Cc2nc3c(s2)CCCC3)CC1CCO (stereo unspecified) | -29% | . | -7% | -5% | . | -8%
CC(=O)OCC1=C(C(=O)O)N2C(=O)[C@@H](NC(=O)Cc3cccs3)[C@H]2SC1 | ? | -16% | -4% | -29% | 9% | -7%
O=C(O)CCC(=O)Nc1ccc(Oc2ncnc3cc(Cl)ccc23)nc1 | 23%[10 µM] | . | . | ? | . | -4%[9.22 µM]
Cc1nc2cc(Nc3nnc(-c4ccccc4)c4ccccc34)ccc2n1C | -1% | . | -9% | 3% | 3% | -7%
O=C(NC(Cc1c[nH]c2ccccc12)c1nnc2n1CCCCC2)c1ccccc1 (stereo unspecified) | -6% | -5% | 3% | 5% | 4% | -3%
Cc1c2c(nc3nc4ccccc4n13)CC(C)(C)CC2=O | -2%[0.074 µM] | -13% | -2% | -8% | -2% | ?
Cc1ccn2c(Nc3ccc4c(c3)OCO4)c(-c3ccccn3)nc2c1 | -21%[10 µM] | -19% | -4% | 0% | ? | -18%
NNC(=O)c1ccc(COc2ccc3c(c2)CCC3)cc1 | -3%[10 µM] | -17% | 7.9µM* | 14% | -10% | -31%
O=S(=O)(c1ccccc1)N1C2CCC1CC(O)(c1cccnc1)C2 (stereo unspecified) | -17%[10 µM] | -14% | 13µM* | 7% | 3% | 3%
Cc1ccc(C(=O)N2CCN(Cc3cc(=O)n4nc(-c5ccccc5)sc4n3)CC2)cc1 | . | . | . | . | 1%[46 µM] | .
CCCNC(=O)C1CNc2ccccc2O1 (stereo unspecified) | -14% | 25µM* | -3% | 2% | 10% | -11%
CCN1CCN(c2cc(C)c3cc(NC(=S)N4CCCC(C)C4)ccc3n2)CC1 (stereo unspecified) | 5% | . | ? | ? | . | 1%
CCCCCCCCCCCCCCCCCCOC[C@@H](COP(=O)([O-])OCC[N+](C)(C)C)OC | -22%[1.9 µM] | . | . | . | . | .
CCC(=O)Nc1sc2c(c1C(=O)N(C)C)CCCCC2 | 12%[10 µM] | 2% | ? | -4% | -5% | ?
COC(=O)c1c(C)[nH]c(O)c1C=Nc1ccc(C(C)C)cc1 | -59% | 25µM* | ? | -2% | 2% | -5%
SMILES | HTT ATP protect | HPGD inh | ALDH1A1 block | KDM4E inh | Lamin A splicing | HttQ103 aggreg
Cc1ccc(N(CC(=O)NCCSCc2ccco2)S(C)(=O)=O)cc1 | -14% | -9% | 8.9µM* | -2% | -1% | 25%
Cc1ccc(C)c2[nH]c(=O)c(CN(Cc3ccco3)C(=S)NCC3CCCO3)cc12 (stereo unspecified) | 13%[10 µM] | . | 20µM* | ? | -10%[46 µM] | 18%[9.22 µM]
CN(C)S(=O)(=O)c1ccc(N2CCCC2)c(C(=O)N2CCN(c3ccc([N+](=O)[O-])cc3)CC2)c1 | -30% | . | 14µM* | -2% | -18%[46 µM] | -19%
CCCn1c(CNc2ccc(Br)cc2)nc2ccccc21 | -13% | -15% | 2% | -5% | 2% | 11µM*
Nc1ccc(C(=O)n2c3ccccc3c3ccccc32)cc1 | -75%[10 µM] | 32µM* | 11µM* | 1% | ? | ?
CC(=O)Nc1ccc2c(c1)ncn2C | 2%[1.9 µM] | 6% | 35µM* | 8% | -2% | -28%
CC(C)(C)C(=O)Nc1ccc(Sc2ccc([N+](=O)[O-])cc2)cc1 | 0%[10 µM] | 8.9µM* | 5% | 3% | -17% | ?
CCCC(=O)NCc1ccc2c(c1)cc(C)n2C | -10% | 7.9µM* | -5% | ? | 6% | -1%
N#CCCN1CCN(C(=S)c2ccc(-c3ccc(Cl)cc3)o2)CC1 | -12% | 20µM* | 4.5µM* | 13µM* | ? | -8%
O=[N+]([O-])c1ccc(OC/C=C2\Oc3ccc([N+](=O)[O-])cc3C2N2CCOCC2)cc1 (stereo unspecified) | -18%[10 µM] | -7% | 25µM* | -2% | -13% | -7%
O=C(O)CCCNC(=O)/C=C/c1ccco1 | 0% | . | 22µM* | ? | . | -3%
CCC(C)(C)n1nnnc1CN(Cc1ccco1)Cc1cc2cc3c(cc2[nH]c1=O)OCO3 | -30% | ? | ? | ? | 21% | 9%
CCCCC(CC)COCCCN (stereo unspecified) | -42% | -3% | 11% | . | . | .
COc1ccccc1NS(=O)(=O)c1cc2c(cc1Cl)NC(=O)CO2 | . | . | . | . | 9%[46 µM] | .
Nc1ncnc2c1ncn2[C@@H]1O[C@@H](COP(=O)(O)OP(=O)(O)OP(=O)(O)OP(=O)(O)OC[C@@H]2O[C@@H](n3cnc4c(N)ncnc43)[C@@H](O)[C@H]2O)[C@H](O)[C@@H]1O | -16%[1.9 µM] | . | . | . | . | .
